Measured values from PubChem BioAssay (NCATS).
Active and inactive are the calls of the source. Calls follow the shape of the dose curve; as a rule, active = well fitted curve in the direction sought with a large enough effect in the signal ratio, with a control signal flat (not every such curve was filed as active); inconclusive = small, poorly fitted or top-dose-only effect, or effect the other way, or a change in a side signal; inactive = no such curve, though single readings can be large or run the other way; the % refers to the signal ratio.
% is scaled to controls: 0 for no effect and ±100 for the full control effect.

The compounds below were run against Estrogen receptor (Homo sapiens) (UniProt P03372) (assay: qHTS assay for small molecule antagonists of estrogen receptor alpha signaling (AID 588513)). Conditions: ER-alpha-UAS-bla HEK293, beta-lactamase ratio, antagonist mode; series mostly up to 76.9 µM; activity, negative = inhibition: at the top concentration.
Estrogen receptor (Homo sapiens), sequence (P03372 whole entry, looked up): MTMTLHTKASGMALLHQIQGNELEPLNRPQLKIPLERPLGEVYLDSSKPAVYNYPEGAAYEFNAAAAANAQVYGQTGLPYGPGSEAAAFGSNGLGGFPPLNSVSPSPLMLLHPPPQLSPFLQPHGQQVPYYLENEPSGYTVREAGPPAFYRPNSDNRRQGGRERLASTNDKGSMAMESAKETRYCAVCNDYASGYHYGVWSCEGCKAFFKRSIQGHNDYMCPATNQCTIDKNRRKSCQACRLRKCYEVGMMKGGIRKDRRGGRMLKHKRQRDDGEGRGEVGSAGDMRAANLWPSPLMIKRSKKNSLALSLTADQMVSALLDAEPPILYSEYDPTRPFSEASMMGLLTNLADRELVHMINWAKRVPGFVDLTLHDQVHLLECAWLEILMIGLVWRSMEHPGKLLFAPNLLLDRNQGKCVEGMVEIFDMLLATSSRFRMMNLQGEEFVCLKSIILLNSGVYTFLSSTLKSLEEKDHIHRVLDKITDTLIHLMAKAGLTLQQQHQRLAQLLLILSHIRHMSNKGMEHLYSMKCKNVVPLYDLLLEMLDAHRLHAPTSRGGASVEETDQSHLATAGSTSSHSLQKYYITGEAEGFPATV
From the text: NIH Chemical Genomics Center [NCGC]
U.S. Environmental Protection Agency [EPA]
National Institutes of Environmental Health Sciences [NIEHS]
National Toxicology Program [NTP]
Estrogen receptor alpha (ER-alpha) is an important member of nuclear hormone receptors. ER-alpha plays important role in breast cancer as well as in other women's health issues. The majority of breast cancers is estrogen receptor (ER) positive and depends on estrogen for growth. There is also growing concern for some of environmental chemicals which may contribute the increasing the incidence of breast cancer. Therefore, it is important to understand the effect of environmental chemicals in ER-alpha signaling pathway.
NCGC Assay Protocol Summary
Using a beta-lactamase reporter-gene under control of the ER response element, a cell-based assay [ER-alpha-UAS-bla GripTiteTM cell-Based Assay from Invitrogen] was used to measure ER-alpha signaling pathway in antagonist mode. ER-alpha-UAS-bla-GripTite HEK 293 cells were used with assay medium containing 2% charcoal/dextran treated FBS, 0.1 mM NEAA and 1 mM sodium pyruvate. Cells were cultured in this assay medium overnight in the flasks before the assay. The assay was performed in clear bottom black Greiner 1536-well plates. 17-beta-estradiol was used as a positive control in the screen. Library compounds were measured for their ability to inhibit the reporter gene activity. Compounds were screened in a titration series in 1536-well format. […] Data was normalized relative to 17-beta-estradiol control (0.5nM, 100%), and DMSO only wells (basal, 0%). Concentration-response titration points for each compound were fitted to the Hill equation yielding concentrations of half-maximal inhibition (IC50) and maximal response (efficacy) values.
qHTS protocol for ER-alpha beta-lactamase assay in antagonist mode
[Step] [Parameter] [Value] [Description]
1. Reagent; 5 uL; 5000 cells/well
2. Incubation; 37 C for 4 hrs
- Dose response, Start 38uM, 1:2 dilutions with duplicates
- Two columns with 38 and 19uM (final) concentration.
5. Agonist (Stimulator); 1uL; 17-beta-estradiol at 0.5nM (final) concentration
6. Incubation; 37 C for 18 hrs
7. Detection reagent; 1 uL of CCF4-dye
8. Incubation; RT for 2 hrs
9. Detection; Fluorescence; Envision plate reader or Acumen plate reader
`COc1cc([C@H]2Oc3cc([C@H]4Oc5cc(O)cc(O)c5C(=O)[C@@H]4O)ccc3O[C@@H]2CO)ccc1O` was tested, and the “activity, negative = inhibition” value was 0.288% (inactive).
For `CN(C)C(=O)Nc1ccc(Cl)c(Cl)c1`, the “activity, negative = inhibition” value was -15.5% (inactive).
In the case of `CCOc1ccc(NC(C)=O)cc1`, the Potency is reported as “inactive”.
`COc1ccc(C(Cl)=C(c2ccc(OC)cc2)c2ccc(OC)cc2)cc1` was tested, and the Potency was 1580 nM [inconclusive] (active).
With `CCCCCCCCCCCCCCCCO` the “activity, negative = inhibition” value was -0.743% (inactive).
`CCOc1ccccc1C(N)=O` was tested, and the “activity, negative = inhibition” value was 5.92% (inactive).
For `COc1ccc(C(=O)c2ccccc2)c(O)c1`, the Potency was “inactive”.
With `CCCCCCCC/C=C\CCCCCCCCN` the “activity, negative = inhibition” value was 6.39% (inactive).
With `NC(=O)c1ccccc1O` the “activity, negative = inhibition” value was 22% (inactive).
In the case of `CCCCCCCCCCCCCC(=O)OC(C)C`, the “activity, negative = inhibition” value is reported as 25.1% (inactive).
With `O=C(O)c1ccc(S(=O)(=O)N(Cl)Cl)cc1` the “activity, negative = inhibition” value was 6.78% (inactive).
In the case of `C/C=C/c1ccc(O)c(OC)c1`, the Potency is reported as “inactive”.
For `CCCCC(CC)COC(=O)c1ccc(N(C)C)cc1` (stereo not drawn), the Potency was “inactive”.
